Hits are enriched below; roughly 0.92% of the tested compounds scored in any of these assays.
UGM FP inh: M. tuberculosis UGM enzyme inhibitors, primary screen, biochemical, fluorescence polarization, single point. UDP-galactopyranose mutase (Mycobacterium tuberculosis (strain ATCC 25618 / H37Rv)), …. purified UGM, fluorescence polarization probe displacement. inhibition, % at 10 µM. 0.06% of 320,000 active. AID 504406, 2011; in the data active means inhibition above about 10%, passing the limit was not always enough; inconclusive means no clear call, values can overlap the other calls
Mtb hypoxia inh: PubChem AID 1159583. M. tuberculosis hypoxia-regulated fluorescent reporter, fluorescence. fluorescence inhibition, % (concentration not given with the values). 0.1% of 300,000 active; in the data active means fluorescence inhibition mostly above about 23%, no sharp cut-off; inactive means mostly below about 17%
Rv3671c inh: Rv3671c serine protease inhibitors, primary screen, biochemical, fluorescence polarization, M. tuberculosis H37Rv; 0.048% of 320,000 active; inhibition, % at 5.96 µM; P9WHR9; AID 2606, 2010; in the data active means inhibition above about 38%;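 further: extracellular domain of Rv3671c used as enzyme; 0% = enzyme with DMSO and 100% = no enzyme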
Target sequence (P9WHR9 whole entry, looked up, the tested form may be a part): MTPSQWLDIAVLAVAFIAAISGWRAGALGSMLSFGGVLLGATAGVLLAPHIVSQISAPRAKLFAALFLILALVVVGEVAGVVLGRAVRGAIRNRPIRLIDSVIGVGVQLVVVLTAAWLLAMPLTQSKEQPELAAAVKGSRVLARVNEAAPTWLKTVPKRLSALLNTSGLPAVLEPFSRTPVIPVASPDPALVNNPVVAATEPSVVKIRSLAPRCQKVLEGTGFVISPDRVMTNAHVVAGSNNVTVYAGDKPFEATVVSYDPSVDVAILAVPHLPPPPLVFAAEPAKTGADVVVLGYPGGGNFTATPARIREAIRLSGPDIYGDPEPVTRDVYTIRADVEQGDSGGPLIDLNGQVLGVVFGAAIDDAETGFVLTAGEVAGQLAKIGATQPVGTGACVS
RecA splice inh: Mtb RecA intein splicing inhibitors, primary screen, biochemical, fluorescence, HTS; cell-free RecA intein splicing; inhibition, % (no concentration beside the values); 0.75% of 290,000 active; in the data active means inhibition above about 30%; inconclusive means no clear call, values can overlap the other calls;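 further: 0% = vehicle wells and 100% = reference inhibitor control wells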
FadD28 FP inh: inhibitors of FadD28 bisubstrate probe binding, primary screen, biochemical, fluorescence polarization, single point; AID 588549, 2011; inhibition, % at 12.5 µM; Mycobacterium tuberculosis FadD28 fatty-acid-AMP ligase; 0.22% of 360,000 active; in the data active means inhibition above about 8.5%, passing the limit was not always enough; inconclusive means no clear call, values can overlap the other calls
* marks the source's active call; other numbers are inactive results; ? = inconclusive; . = no result given.

SMILES | UGM FP inh | Mtb hypoxia inh | Rv3671c inh | RecA splice inh | FadD28 FP inh
O=C1C2=C(c3ccccc31)[N+](=O)[C@@H]1CCCC[C@@H]1N2[O-] | -0.5 | 3.9 | -25.4 | . | -0.6
CC[C@H](C)/C=C(C)/C=C/c1cc2c(cn1)C(=O)[C@@](C)(OC(C)=O)C(O)=C2Cl | . | . | . | . | 10.9*
O=C1NCN(c2ccccc2)C12CCN(CCCC(c1ccc(F)cc1)c1ccc(F)cc1)CC2 | -2.6 | 3.6 | -1.1 | 38.2* | -8.1
O=C(CSc1nnc(-c2ccccc2O)o1)Oc1ccc(Br)cc1 | 0.3 | 4.1 | 4.4 | 3.3 | -2.3
O=C(c1ccc(F)cc1)N1CCN(c2ccc(N3CCOCC3)nn2)CC1 | -1.3 | 9.3 | -2.7 | -4.1 | -2.3
COc1ccc(C2=CSC(N=Cc3ccc(F)cc3)=NN2)cc1 | . | 38.9* | . | . | .
Cc1cc2cc(CNC(=O)Nc3ccc(Cl)c(Cl)c3)ccc2n1C | -0.9 | 4.0 | -13.1 | -3.4 | 12.7*
NC(=O)[C@H](Cc1cc2ccccc2s1)NC(=O)[C@@H]1CC2(CC(c3cccc(NC(=O)[C@@H]4CCC(=O)N4)c3)=NO2)CN1C(=O)/C=C/c1c(F)cccc1Cl (stereo not given in full) | -1.4 | . | -129.5 | 32.7* | 1.7
CNC(=O)c1nnsc1S(=O)(=O)c1ccc(Cl)cc1 | . | 17.7 | . | 39.8* | -0.8
CCOC(=O)c1nnc(-c2cccs2)nc1Oc1ccc(Cl)cc1 | 0.8 | . | -1.9 | 38.2* | 0.8
CCCCCc1cc(=O)oc2c(C(CCN3CCCC(C)C3)c3ccc(N(C)C)cc3)c(OC)cc(OC)c12 (stereo not given) | 2.2 | . | -5.2 | 30.9* | -3.2
CCC1=C2CCC3C(=O)N(c4ccccc4)C(=O)C3C2[C@@]2(C)C(=NCc3ccccc3)OC(=O)N2C1=O (stereo not given in full) | . | 3.3 | . | . | .
CCc1ccc(OCC(=O)NNCC(=O)Nc2ccc(OC)cc2)cc1 | . | 56.9* | . | . | 0.8
Cc1ccc(-c2ccc(/C=C(\C#N)C(=O)Nc3cc(C)nn3-c3ccccc3)o2)cc1 | 48.2* | . | 2.8 | -97.2 | .
COc1ccc(C=NNC(=O)c2cc3c(ccc4ccccc43)o2)c(OC)c1 | . | -5.9 | . | . | .
CCOC(=O)C1C2COc3ccc(C)cc3C2N2C(=O)c3ccc(Cl)cc3NC(=O)[C@@]12C (stereo not given in full) | . | 2.1 | . | . | .
O=C1CN(C(=O)COC(=O)c2ccc(Br)o2)c2ccccc2N1 | -2.3 | 26.0* | -0.9 | . | -3.0
Cc1ccc(C)c(N2C(=N)S/C(=C\c3ccc(-c4ccccc4C(=O)O)o3)C2=O)c1 | -4.4 | 1.3 | -0.4 | -8.7 | -3.8
COc1cc2[nH]c3c(N4CCN(c5ccc(Cl)cc5)CC4)ncnc3c2cc1OC | 0.8 | -2.6 | 37.9* | 2.4 | -1.1
COc1ccc(CNC(=O)COc2ccc(F)cc2)cc1 | 1.2 | 16.7 | 1.2 | -4.1 | -3.8
N#C/C(=C/c1ccco1)C(N)=S | 2.0 | -1.1 | -2.8 | -2.4 | 14.8*
COc1cc(/C=C(\C#N)C(=O)c2ccc(O)c(O)c2)cc(I)c1O | -4.6 | . | -47.2 | . | 12.1*
CC(C)(C)c1cc[n+](-c2[nH]c(=O)sc2/C=N/NC([S-])=Nc2ccccc2)cc1 | 18.2* | . | 8.6 | -6.2 | 1.0
COc1ccc(-n2c(C)cc(C(=O)CCl)c2C)cc1 | -1.3 | . | 5.7 | 33.5* | -2.1
COc1ccccc1NS(=O)(=O)c1cccc(-n2c(O)c(C=Nc3ccccc3C(=O)O)c3ccccc3c2=O)c1 | 7.3 | 10.9 | 8.1 | 18.9 | 19.7*
SMILES | UGM FP inh | Mtb hypoxia inh | Rv3671c inh | RecA splice inh | FadD28 FP inh
O=C(Cc1ccc(Cl)cc1)NCCCn1ccnc1 | -0.7 | 9.6 | -4.8 | 3.9 | -3.3
COc1cc(/C=C2\SC(=S)N(NC(=O)c3cccc(O)c3)C2=O)ccc1O | -9.0 | 3.6 | . | -3.9 | 12.8*
CC(C)(C)OC(=O)NCCc1nnc(SCc2ccccc2Cl)o1 | 1.5 | 0.3 | -7.0 | 1.5 | -4.3
Cc1nc(C)c(-c2csc(Nc3ccc(O)c(C(=O)O)c3)n2)s1 | 3.4 | 14.3 | . | -2.8 | 17.5*
Cc1cc(NC(=O)/C(C#N)=C/c2ccco2)n(-c2ccccc2)n1 | 0.4 | 3.4 | -9.9 | 4.6 | -0.1
CCOC(=O)CC1c2ccc(C(F)(F)F)cc2S(=O)(=O)N1C(C)C (stereo not given) | . | 11.6 | . | . | .
O=C(CS(=O)c1ccc(C(F)(F)F)cc1[N+](=O)[O-])Oc1ccc(Cl)cc1 (stereo not given) | 0.1 | 6.2 | 5.0 | 12.0 | 0.0
CN(C)CCC=C1c2ccccc2Sc2ccc(Cl)cc21 | . | 19.3 | . | . | .
C=CCN(CC=C)c1cnn(-c2nc3ccccc3[nH]2)c(=O)c1Cl | 2.2 | 4.6 | 4.4 | -5.4 | -4.8
O=C(O)c1ccc(NN=Cc2ccc(-c3cc(Cl)ccc3Cl)o2)cc1 | . | 1.7 | . | . | .
CCOC(=O)CC1c2cc(F)ccc2S(=O)(=O)N1C1CCCCC1 (stereo not given) | . | 1.6 | . | . | .
O=C(COC(=O)c1ccc(Cl)c(S(=O)(=O)N2CCCCCC2)c1)Nc1ccccc1 | 1.4 | 3.1 | -40.6 | 4.5 | 61.9*
COc1cc(C(=O)NS(=O)(=O)c2ccccc2C)ccc1Cc1cn(C)c2ccc(NC(=O)OC3CCCC3)cc12 | -1.6 | . | -69.5 | 37.8* | .
CCCCCC1CN(Cc2ccccc2)C(=O)C1CC(=O)NCc1ccccc1 (stereo not given) | . | 7.0 | . | . | .
O=C(COC(=O)c1ccccc1O)NC1CCCc2ccccc21 (stereo not given) | 0.7 | 32.6* | 0.4 | . | -2.4
NC(=O)c1cccc2c1-c1ccccc1C2=NNC(N)=S | . | 7.6 | . | . | .
Oc1ccc(C=NN2CCN(C3c4ccccc4-c4ccccc43)CC2)cc1 | . | -7.6 | . | . | .
O=C(c1c[nH]c(C(=O)C(Cl)(Cl)Cl)c1)c1ccccc1F | 1.6 | 4.6 | 0.8 | 59.9* | -1.0
Cc1ccccc1C(NC(=O)OC(C)(C)C)C(=O)OC(C)(C)C (stereo not given) | . | 3.2 | . | . | .
CC1=Nc2ccccc2/C1=C\c1nc(-c2ccc(C(F)(F)F)cc2)oc1O | 11.9* | 5.6 | 5.1 | -2.3 | ?
O=C(OCCN1C(=O)c2cccc3c(N4CCOCC4)ccc(c23)C1=O)c1ccccc1Cl | 22.3* | 3.4 | -42.0 | -336.8 | 0.0

From PubChem BioAssay
